Test results taken from PubChem BioAssay (EPA / NIEHS).
Records with an inconclusive call do not appear. Calls of active or inactive are those of the source. Rule for the calls, unless noted: active = hit-call score of the fitted dose curve at least 0.9, where 1 is the maximum; inconclusive = response in the unintended direction; inactive = score below 0.9.

Legend:
[1] = CLD_ACTIN_6hr: CellzDirect (CLD) Gene Expression Assay for Baseline Control (Actin) at 6 hours (AID 2283676);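 note: active means increased actin mRNA relative to DMSO vehicle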
Summary of the method: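 Primary human hepatocytes dosed with fresh chemical solutions (vehicle 0.2% DMSO), harvested at 6 h. Actin mRNA quantified by quantitative nuclease protection assay with chemiluminescent read-out, as background control relative to DMSO.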

[2] = read-out: Cytochrome P450 2B6 (Homo sapiens) (UniProt P20813); test: CLD_CYP2B6_6hr: CellzDirect (CLD) Gene Expression Assay for xenobiotic metabolism (CYP2B6) at 6 hours (AID 2283677);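 note: actives raise CYP2B6 transcript above DMSO baseline so AC50 marks an inducer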
Summary of the method: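 Primary human hepatocytes dosed with chemicals at multiple concentrations, vehicle 0.2% DMSO; CYP2B6 mRNA induction measured 6 h after dosing by quantitative nuclease protection assay with chemiluminescence, gain of signal fitted relative to DMSO.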

[3] = CCTE_Padilla_ZF_144hpf_TERATOSCORE: (Legacy) CCTE's 144 Hour Post-fertilization zebrafish Assay Teratoscore, Padilla Lab (AID 2283679; active = hit-call score of the fitted dose curve at least 0.9, where 1 is the maximum; inactive = score below 0.9;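 for AC50: zebrafish embryos with chorions exposed by immersion from 6-8 hpf to 5 dpf with daily renewal; teratogenicity score from eye scoring of death hatching and malformations at 144 hpf; higher score means more developmental defects relative to DMSO baseline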)
Summary of the method: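 Larvae scored by eye at 144 hpf for death, hatching and malformations after a day in clean Hanks'. Before that, daily-renewed exposure at 80 uM (0.4% DMSO, 26C) from roughly 6-8 hpf through 5 dpf, 4 embryos per chemical.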

[4] = read-out: Glyceraldehyde-3-phosphate dehydrogenase (Homo sapiens) (UniProt P04406); test: CLD_GAPDH_6hr: CellzDirect (CLD) Gene Expression Assay for Baseline Control (Glyceraldehyde 3-phosphate dehydrogenase) at 6 hours (AID 2283681);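 note: active means increased signal relative to DMSO vehicle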
Summary of the method: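 Primary human hepatocytes from two donor preparations, dosed at multiple concentrations with 0.2% DMSO vehicle; GAPDH mRNA measured 6 h after dosing by chemiluminescent quantitative nuclease protection assay (qNPA) on denatured lysates. Serves as background control; cytotoxicity annotated by morphology.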

[5] = read-out: xenobiotic metabolism (CYP1A2), CYP1A2 (gene 1544); test: CLD_CYP1A2_24hr: CellzDirect (CLD) Gene Expression Assay for xenobiotic metabolism (CYP1A2) at 24 hours (AID 2283683)
Summary of the method: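 Primary human hepatocytes from two donor preparations dosed daily with multiple concentrations of chemical, 0.2% DMSO vehicle. CYP1A2 mRNA at 24 h quantified by qNPA chemiluminescence; gain of signal analyzed relative to DMSO. Cytotoxicity flagged by phase-contrast morphology.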

[6] = read-out: Cytochrome P450 2B6 (Homo sapiens) (UniProt P20813); test: CLD_CYP2B6_24hr: CellzDirect (CLD) Gene Expression Assay for xenobiotic metabolism (CYP2B6) at 24 hours (AID 2283686)
Summary of the method: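 Primary human hepatocytes dosed daily for two days with fresh solutions, harvested at 24 hours; mRNA induction quantified by qNPA chemiluminescence, gain of signal vs 0.2% DMSO vehicle. Cytotoxicity annotated from phase-contrast morphology.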

[7] = read-out: Cytochrome P450 2C9 (Homo sapiens) (UniProt P11712); test: CLD_CYP2C9_24hr: CellzDirect (CLD) Gene Expression Assay for xenobiotic metabolism (CYP2C9) at 24 hours (AID 2283688)
Summary of the method: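 Primary human hepatocytes from two donor preparations, dosed daily for two days at multiple concentrations; vehicle 0.2% DMSO. CYP2C9 mRNA induction at 24 h measured by qNPA chemiluminescence relative to DMSO; cytotoxicity annotated from morphology.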

[8] = read-out: HMG-CoA synthase (HMGCS2), HMGCS2 (gene 3158); test: CLD_HMGCS2_6hr: CellzDirect (CLD) Gene Expression Assay for HMG-CoA synthase (HMGCS2) at 6 hours (AID 2283682);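 note: actives raise HMGCS2 transcript above the 0.2% DMSO vehicle baseline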
Summary of the method: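 Primary human hepatocytes dosed daily with fresh chemical, 0.2% DMSO vehicle; HMGCS2 mRNA measured at 6 h by qNPA chemiluminescence. Gain of signal fitted against DMSO; cytotoxicity flagged from phase-contrast morphology.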

[9] = read-out: ABC Transporter (ABCB11), ABCB11 (gene 8647); test: CLD_ABCB11_6hr: CellzDirect (CLD) Gene Expression Assay for ABC Transporter (ABCB11) at 6 hours (AID 2283675);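 note: hits raise ABCB11 mRNA level so AC50 marks induction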
Summary of the method: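 Human primary hepatocytes (two donor preparations) given fresh chemical daily at multiple concentrations, vehicle 0.2% DMSO. ABCB11 mRNA induction measured 6 h after dosing by qNPA chemiluminescence versus DMSO; cytotoxicity annotated from morphology.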

[10] = read-out: Cytochrome P450 3A4 (Homo sapiens) (UniProt P08684); test: CLD_CYP3A4_6hr: CellzDirect (CLD) Gene Expression Assay for xenobiotic metabolism (CYP3A4) at 6 hours (AID 2283680)
Summary of the method: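 Primary human hepatocytes (two donor preparations) dosed; CYP3A4 mRNA harvested at 6 h and quantified by qNPA chemiluminescence. Gain of signal fitted against 0.2% DMSO vehicle; cytotoxicity flagged by phase-contrast morphology.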

[11] = read-out: Broad substrate specificity ATP-binding cassette transporter ABCG2 (Homo sapiens) (UniProt Q9UNQ0); test: CLD_ABCG2_24hr: CellzDirect (CLD) Gene Expression Assay for ABC Transporter (ABCG2) at 24 hours (AID 2283685)
Summary of the method: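 Primary human hepatocytes were dosed daily with ToxCast chemicals at multiple concentrations (vehicle 0.2% DMSO). ABCG2 mRNA was measured at 24 h by qNPA chemiluminescence; induction was scored as gain of signal versus DMSO.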

[12] = read-out: Cytochrome P450 2C19 (Homo sapiens) (UniProt P33261); test: CLD_CYP2C19_6hr: CellzDirect (CLD) Gene Expression Assay for xenobiotic metabolism (CYP2C19) at 6 hours (AID 2283678)
Summary of the method: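 Primary human hepatocytes from two donor preparations were dosed daily, with 0.2% DMSO as vehicle, and harvested 6 h after dosing. CYP2C19 mRNA induction was measured by qNPA chemiluminescence and fitted as gain of signal against DMSO.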

[13] = read-out: organic anion transporter (SLCO1B1), SLCO1B1 (gene 10599); test: CLD_SLCO1B1_24hr: CellzDirect (CLD) Gene Expression Assay for organic anion transporter (SLCO1B1) at 24 hours (AID 2283690)
Summary of the method: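 Primary human hepatocytes (two donor preparations) dosed daily for two days with chemicals at multiple concentrations, 0.2% DMSO vehicle. SLCO1B1 mRNA at 24 h measured by qNPA chemiluminescence; induction fitted relative to DMSO.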

[14] = read-out: alkyl and aryl transferase (GSTA2), GSTA2 (gene 2939); test: CLD_GSTA2_24hr: CellzDirect (CLD) Gene Expression Assay for alkyl and aryl transferase (GSTA2) at 24 hours (AID 2283693)
Summary of the method: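 Primary human hepatocytes (two donor preparations) dosed daily for two days with chemicals at multiple concentrations (vehicle 0.2% DMSO); GSTA2 mRNA at 24 h measured by qNPA chemiluminescence, gain-of-signal versus DMSO.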

Chain of Glyceraldehyde-3-phosphate dehydrogenase (Homo sapiens) (P04406 whole entry, looked up): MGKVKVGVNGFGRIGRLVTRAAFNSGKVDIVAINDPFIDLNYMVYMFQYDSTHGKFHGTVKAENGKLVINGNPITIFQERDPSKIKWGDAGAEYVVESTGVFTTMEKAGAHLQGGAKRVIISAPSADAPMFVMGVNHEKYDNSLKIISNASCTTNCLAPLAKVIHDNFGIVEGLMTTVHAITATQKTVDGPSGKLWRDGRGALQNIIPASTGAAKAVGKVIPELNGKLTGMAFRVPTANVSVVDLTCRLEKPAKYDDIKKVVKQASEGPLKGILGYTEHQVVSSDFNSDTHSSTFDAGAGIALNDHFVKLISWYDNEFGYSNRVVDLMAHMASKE
Chain of Broad substrate specificity ATP-binding cassette transporter ABCG2 (Homo sapiens) (Q9UNQ0 whole entry, looked up): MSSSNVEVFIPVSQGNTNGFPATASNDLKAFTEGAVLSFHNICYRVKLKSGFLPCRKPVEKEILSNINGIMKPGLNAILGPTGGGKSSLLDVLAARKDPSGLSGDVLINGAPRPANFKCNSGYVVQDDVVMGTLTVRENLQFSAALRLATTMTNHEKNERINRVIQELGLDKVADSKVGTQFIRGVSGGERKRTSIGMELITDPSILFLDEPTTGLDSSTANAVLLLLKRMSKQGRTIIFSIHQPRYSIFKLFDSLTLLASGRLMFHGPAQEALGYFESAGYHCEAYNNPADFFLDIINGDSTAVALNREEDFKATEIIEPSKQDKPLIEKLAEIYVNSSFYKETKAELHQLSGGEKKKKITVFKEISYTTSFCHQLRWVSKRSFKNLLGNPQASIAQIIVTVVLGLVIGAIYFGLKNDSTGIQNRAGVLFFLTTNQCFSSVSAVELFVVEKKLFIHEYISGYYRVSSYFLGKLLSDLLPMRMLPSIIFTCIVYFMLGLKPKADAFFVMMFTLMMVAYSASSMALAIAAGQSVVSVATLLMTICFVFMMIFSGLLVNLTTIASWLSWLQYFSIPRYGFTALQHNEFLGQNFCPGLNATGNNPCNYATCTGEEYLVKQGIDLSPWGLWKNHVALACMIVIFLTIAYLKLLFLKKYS
Chain of Cytochrome P450 3A4 (Homo sapiens) (P08684 whole entry, looked up): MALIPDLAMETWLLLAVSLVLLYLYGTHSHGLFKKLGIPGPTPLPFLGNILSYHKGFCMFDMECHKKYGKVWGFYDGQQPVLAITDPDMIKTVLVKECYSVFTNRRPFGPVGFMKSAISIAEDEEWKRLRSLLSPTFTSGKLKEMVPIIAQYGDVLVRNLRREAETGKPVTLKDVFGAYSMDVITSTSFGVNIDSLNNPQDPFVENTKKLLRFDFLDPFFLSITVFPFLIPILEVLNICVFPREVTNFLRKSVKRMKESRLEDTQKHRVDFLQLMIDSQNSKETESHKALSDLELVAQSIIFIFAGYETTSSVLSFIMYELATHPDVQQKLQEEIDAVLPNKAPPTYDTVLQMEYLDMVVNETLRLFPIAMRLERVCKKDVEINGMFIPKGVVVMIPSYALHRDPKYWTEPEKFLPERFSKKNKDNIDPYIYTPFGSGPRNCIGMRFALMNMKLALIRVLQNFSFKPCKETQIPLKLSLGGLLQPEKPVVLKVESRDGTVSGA
Chain of Cytochrome P450 2C19 (Homo sapiens) (P33261 whole entry, looked up): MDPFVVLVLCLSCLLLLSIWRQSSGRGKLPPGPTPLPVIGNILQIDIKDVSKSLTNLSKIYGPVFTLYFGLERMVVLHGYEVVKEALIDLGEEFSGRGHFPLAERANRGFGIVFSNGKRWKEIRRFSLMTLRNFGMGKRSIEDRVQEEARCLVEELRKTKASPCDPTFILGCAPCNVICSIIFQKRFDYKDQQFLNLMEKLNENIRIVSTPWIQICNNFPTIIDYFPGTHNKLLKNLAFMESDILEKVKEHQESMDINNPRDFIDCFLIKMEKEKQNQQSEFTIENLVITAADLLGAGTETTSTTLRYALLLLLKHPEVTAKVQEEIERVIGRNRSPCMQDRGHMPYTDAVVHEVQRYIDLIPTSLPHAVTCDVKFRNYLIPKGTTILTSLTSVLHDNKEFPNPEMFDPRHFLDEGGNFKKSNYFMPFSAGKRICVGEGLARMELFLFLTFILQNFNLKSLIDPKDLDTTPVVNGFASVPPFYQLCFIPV

With CC(C)NC(=O)N1CC(=O)N(c2cc(Cl)cc(Cl)c2)C1=O the outcome [1] was “inactive”, the AC50 [2] was 20 µM (active) and the AC50 [3] was 74.4 µM (active). The outcome [4] was “inactive”, the AC50 [5] was 15.7 µM (active) and the AC50 [6] was 10.4 µM (active). The outcome [7] was “inactive”.

For CCC(C)n1c(=O)[nH]c(C)c(Br)c1=O (configuration not stated), the AC50 [2] was 3.08 µM (active), the outcome [3] was “inactive” and the outcome [8] was “inactive”. The AC50 [5] was 7.45 µM (active) and the AC50 [6] was 1.56 µM (active).

For C=CCOC(=O)C(C)(C)OC(=O)c1cc(-n2c(=O)cc(C(F)(F)F)n(C)c2=O)ccc1Cl, the outcome [9] was “inactive”, the AC50 [2] was 0.32 µM (active) and the AC50 [3] was 0.00588 µM (active). The AC50 [10] was 0.29 µM (active), the outcome [4] was “inactive” and the outcome [8] was “inactive”. For the same compound, the outcome [11] was “inactive”, the AC50 [6] was 0.173 µM (active) and the outcome [7] was “inactive”.

In the case of CCCCC(C#N)(Cn1cncn1)c1ccc(Cl)cc1 (configuration not stated), the outcome [1] is reported as “inactive”, the AC50 [2] is reported as 2.77 µM (active) and the outcome [12] is reported as “inactive”. The AC50 [3] was 62.6 µM (active), the AC50 [5] was 20 µM (active) and the outcome [11] was “inactive”. The AC50 [6] was 9.62 µM (active), the outcome [13] was “inactive” and the outcome [14] was “inactive”.

In the case of CCN(CC)C(=O)C(C)Oc1cccc2ccccc12 (configuration not stated), the AC50 [2] is reported as 0.317 µM (active), the outcome [3] is reported as “inactive” and the AC50 [5] is reported as 8.79 µM (active). For the same compound, the outcome [6] was “inactive” and the outcome [7] was “inactive”.

For Cn1c(-c2ccccc2)cc(-c2ccccc2)[n+]1C, the outcome [1] was “inactive”, the outcome [3] was “inactive” and the outcome [4] was “inactive”. The outcome [8] was “inactive”, the AC50 [5] was 0.141 µM (active) and the outcome [11] was “inactive”. The outcome [14] was “inactive”.
